The campaign covered roughly 48,000 compounds. About 13,000 (27%) showed an effect of 50% or more. The list shows a part of the results.

For the assay, the system named is Wolbachia pipientis. Put plainly: Anti-Wolbachia Cell-Based Screen. The assay is classed as functional. Further details: scale not given: in the data most compounds retested in dose-response had high values. Particulars: 5 µM.
In the case of `Cc1cccc2[nH]c(C3CCN(C(=O)c4cccnn4)CC3)nc12`, the “Percent Effect” value is 19.31%.
Next, `COCCNS(=O)(=O)c1ccc(CNc2ncccc2C#N)cc1`: 18.7%.
Next, `CC(NCCN1CCN(C(=O)C2CCCC2)CC1)c1nccs1` (configuration not stated): 4.028%; `CC[C@H](C)Cn1nc(C2CCNCC2)n(Cc2ccccc2)c1=O`: -2.943%; `CC(C)(C)CC(=O)NS(=O)(=O)c1ccc(C#N)cc1C(F)(F)F`: 82.77%.
For the compound `CNC(=O)C1CCN(c2nccc(CCC(F)(F)F)n2)C1` (configuration not stated), the “Percent Effect” value is on record as -10.68%.
Next, `CC(=O)N1CCc2c(nc(N(C)C)nc2NCc2cccs2)C1`: 5.703%; `CC(CC(=O)NCCNS(C)(=O)=O)C1CCCCC1` (configuration not stated): 132.7%; `O=C(NCCCC(=O)N1Cc2ccccc2C1)NCc1nccs1`: -8.527%.
Under `Cn1ccnc1SCC(=O)NCCC1CCCO1` (configuration not stated) stands 1.622%.
Next, `Cc1ccoc1C(=O)N1CCO[C@H]2[C@H](OCCN(C)C)CC[C@@H]21.O=C(O)C(F)(F)F`: -19.8%; `Cc1cnn(C2CN(c3nc(-c4ccncc4)nc4c3CCC4)C2)c1`: -2.167%; `Cc1nc(C2CCCN2Cc2ccc(S(=O)(=O)N(C)C)o2)no1` (configuration not stated): 115.8%.
In the case of `CN(Cc1cc(Cl)ccc1Cl)Cc1ncnn1C`, the “Percent Effect” value was found to be 20.54%.
Next, `Cc1cnn(CC2CCCCN2C(=O)c2ccc3[nH]nnc3c2)c1` (configuration not stated): -1.412%.
Under `C[C@@H]1CN(c2nc(O)cc(Cc3ccccc3F)n2)C[C@H](C)O1` stands 156.7%.
Under `COc1ccc(C)cc1C(C)NC(=O)NCCCn1cncn1` (configuration not stated) stands 6.959%; under `CS(=O)(=O)N1CCOCC12CCN(Cc1ccc(F)cc1)CC2.O=C(O)C(F)(F)F`, 90.38%.
Regarding `Cn1ccc(C(=O)N2CCCC(Cc3cccc4ncccc34)C2)n1` (configuration not stated), the “Percent Effect” value was -23.19%.
Turning to `Cn1nc(COc2cncnc2)c2c1CCN(Cc1ccco1)C2.O=C(O)C(F)(F)F`, the “Percent Effect” value is recorded as 2.599%.
Turning to `Cc1occc1C(=O)N1CCC[C@]2(C[C@@H](OCc3ccncc3)CO2)C1.O=C(O)C(F)(F)F`, the “Percent Effect” value is -11.73%.
Consider `CCS(=O)(=O)N1Cc2nccn2CC(Cn2nc(C)nc2C)C1` (configuration not stated), for which the “Percent Effect” value is reported as 6.553%.
Under `CN(Cc1cccnc1)c1nccc(N2CCN[C@H]3CS(=O)(=O)C[C@H]32)n1` stands -2.359%; under `CN(C)c1ccc(CNC(=O)NCCc2cccs2)cn1`, 93.45%; under `CC(C)(C)n1cc(C(=O)N2CCN(Cc3ccsc3)CC2)cn1`, 2.604%.
As to `O=C(O)C(F)(F)F.O=C(c1ccccn1)N1CCC2(CCCN(c3nncs3)C2)C1` (configuration not stated), the “Percent Effect” value is listed as -19.65%.
Under `O=C(Nc1cnc(Oc2ccccc2)nc1)C1CC1` stands 12.01%; under `O=C(O)C(F)(F)F.O=C(O)C(F)(F)F.c1ccc(OC[C@]23COC[C@H]2CN(c2ncccn2)C3)nc1`, -14.79%; under `Cc1nonc1-c1nc(C(C)C)nn1-c1ccc2c(c1)OCO2`, -15.14%.
Next, `CCc1nc(-c2cncnc2C2CCNC2)no1` (configuration not stated): 125.4%; `O=C(c1cccc2c1OCO2)N1CCCC1Cn1cccn1` (configuration not stated): -0.6849%; `NC(=O)CS(=O)(=O)Cc1ccc(OCc2ccc(F)cc2)cc1`: -22.33%.
Under `COCC(c1ccccn1)N(C)C(=O)c1cc(-c2ccc(O)cc2)n[nH]1` (configuration not stated) stands -10.51%; under `CCNC(c1ccc(C(C)C)cc1)c1cccnc1` (configuration not stated), 85.86%; under `CN(C)c1ncc(-c2cc(C(=O)NCCO)n(CC3CC3)c2)cn1.O=C(O)C(F)(F)F`, 116.5%.
On to `O=C(CCN1C[C@H]2CC[C@@H]1CN(c1ncccn1)C2)NCc1ccco1`, for which the “Percent Effect” value was -5.213%.
Next, `Cc1cc(C)n(C2CCCN(C(=O)CCNS(C)(=O)=O)C2)n1` (configuration not stated): 0.7954%.
Next, `CCN(CC)Cc1nc(Cc2cccc(C(F)(F)F)c2)no1`: 107.6%; `O=C(O)C(c1ccc2c(c1)OCO2)N1CCC(O)(c2cccnc2)CC1` (configuration not stated): -24.46%; `CN(C)c1nccc(N2CCO[C@H]3CN(CC4CCOCC4)C[C@H]32)n1`: 11.02%.
For `COc1cc(CNCCn2cc(C)cn2)c2c(c1)CC(C)O2` (configuration not stated), the “Percent Effect” value was -8.791%.
As for `Cc1nc(C2CCCN2C(=O)COCc2ccccc2)no1` (configuration not stated), the “Percent Effect” value was 102.7%.
Next, `Cc1cc(C(=O)N2CCCC(c3nncn3C)C2)no1` (configuration not stated): 92.93%; `COc1ccc(-c2cccc(-c3ccn(CCCN(C)C)n3)c2)nn1`: -20.49%.
Under `O=C(O)c1cc2c(c(S(=O)(=O)N(CCCO)c3ccccc3)c1)CCC2` stands -6.874%.
Under `CC(C)c1nccn1C1CCCN(C(=O)c2ccnc(N(C)C)c2)C1` (configuration not stated) stands -0.8202%.
On to `CCn1cnnc1C1CCN(C(=O)c2cc(F)ccc2OC)CC1`, for which the “Percent Effect” value was 106.7%.
Under `CC(C)CN(C(=O)Nc1cccc(C(=O)N(C)C)c1)C1CC1` stands 4.006%.
Under `CSC(C)C(=O)N1CCCN(Cc2cscn2)CC1` (configuration not stated) stands -14.88%.
Take `Cc1ccc(CN2CC3(CCN(S(=O)(=O)c4ccccc4)C3)C2)o1`: the “Percent Effect” value is -20.52%.
Under `CCS(=O)(=O)CCN1CCCC1c1noc(C2CC2)n1` (configuration not stated) stands -6.058%; under `Cc1ccc2c(c1)nc1n2[C@@H](CNC(=O)c2cccnc2)COC1`, -3.716%.
Under `NCc1n[nH]c(=O)n1-c1ccccc1Oc1ccccc1` stands -5.025%; under `Cc1cnn(C2CN(Cc3nc(-c4ccccn4)no3)C2)c1`, 99.99%.
Under `COc1cc(N2CC[C@@H]3O[C@H](C(=O)N(C)C)C[C@@H]32)ncn1.O=C(O)C(F)(F)F` stands 99.56%.
Turning to `c1cc(CN2CCOC[C@H]2c2nc(-c3ccncc3)c[nH]2)ccn1`, the “Percent Effect” value is -7.2%.
As for `Cc1cc(C)cc(C(=O)N2CCCC3(CCCC(=O)N3C)C2)c1` (configuration not stated), the “Percent Effect” value is 101%.
Next, `CC(C)(Oc1ccc(F)cc1)C(=O)NCc1ccco1`: -9.094%; `CC(C)CNC(=O)CN(Cc1ccc(F)cc1)S(C)(=O)=O`: 96.65%; `O=c1[nH][nH]cc1-c1ccnc(NCCc2cccc(O)c2)n1`: 135%.
Under `Cn1cccc1C(=O)N[C@@H]1CN(Cc2cccs2)[C@@H]2COC[C@@H]21.O=C(O)C(F)(F)F` stands -0.8834%; under `CCc1cc(NCCc2cnccn2)n2nc(C)c(C)c2n1`, -4.525%.
Under `Cc1cnn(C2CN(CC(O)COCc3ccc4c(c3)OCO4)C2)c1` (configuration not stated) stands -34.94%; under `O=C(C[C@@H]1COC[C@H]2CN(Cc3ccc(F)cc3)C[C@@H]12)N1CCCCO1.O=C(O)C(F)(F)F`, 6.294%; under `CC(OCC1CC1)C(=O)NCc1cccc(CN2CCN(C)CC2)c1` (configuration not stated), 14.4%.
Take `COCCN1CCC(N(Cc2noc(C3CC3)n2)C(C)=O)C1` (configuration not stated): the “Percent Effect” value is given as 0.8027%.
Next, `N#Cc1ccc(C(=O)N2CCn3c(Cn4cccn4)cnc3C2)cc1.O=C(O)C(F)(F)F`: -19.27%; `CC(C)C(=O)N1CCC(Cc2nccnc2Nc2ccccn2)CC1`: 100.8%; `COC1CCN(C(=O)NCC(N)=O)CC(=O)N(C)c2ccccc21` (configuration not stated): 98.17%.
Next, `CCn1ncc(C(=O)N2CCN(CC3CCCO3)CC2)c1C` (configuration not stated): -12.64%.
Regarding `Cc1nccn1C1(C(=O)O)CCN(Cc2ccc3occc3c2)CC1`, the “Percent Effect” value was -3.386%.
Next, `CCc1c(C(=O)N2CCN(C)[C@@H]3CS(=O)(=O)C[C@@H]32)[nH]c2ccccc12`: -4.01%; `Cc1cc2[nH]c(CN3CCOC(C(F)(F)F)C3)cc(=O)n2n1` (configuration not stated): -6.733%; `CN(C)Cc1cc(-c2nccn2CCn2cccn2)ccc1O`: -0.09991%.
With `Nc1cc(C(=O)N2CCOC(Cc3cccc(C(F)(F)F)c3)C2)ccn1` (configuration not stated), the “Percent Effect” value is listed as -0.1683%.
Next, `CSCC(C)(O)CNc1ccccn1` (configuration not stated): -2.267%; `CCN1CCN(C(=O)c2ccc3c(c2)CCCN3)[C@H]2CS(=O)(=O)C[C@H]21`: -2.171%.
Next, `Cn1ccc(C(=O)N2CCCCC23CC(=O)N(Cc2ccccc2)C3)n1` (configuration not stated): -1.004%.
Next, `Cc1cc(CNC(=O)CCN2CCN(c3ccccn3)CC2)c(C)o1`: -14.14%.
On to `O=C(O)c1cc(-c2ccncc2)cc(S(=O)(=O)N2CCSCC2)c1`, for which the “Percent Effect” value was found to be -4.815%.
Under `CN(C)S(=O)(=O)N1CCCC(C)(c2ncc(C(N)=O)s2)C1` (configuration not stated) stands 191.5%; under `c1ccc(-c2noc(C3CCN(CCCn4cncn4)CC3)n2)cc1`, -0.715%.
Under `CCCN1CCC(N(C)CCC(=O)Nc2ccccc2SC)CC1` stands -1.207%.
Next, `CC(=O)N1CCC(c2cnc(NC3CCOCC3)cn2)CC1`: 89.11%.
As to `O=C(CN1C(=O)c2ccccc2CS1(=O)=O)c1ccccc1`, the “Percent Effect” value stood at -5.153%.
Next, `CCN(C(=O)c1ccc2nnc(C3CCN(S(C)(=O)=O)C3)n2c1)C(C)C` (configuration not stated): -8.044%; `FC(F)(F)COCCN1CCCC(c2noc(C3CC3)n2)C1` (configuration not stated): 7.435%; `NC(=O)CNC(=O)c1cc(Cn2cnc3ccccc32)[nH]n1`: -4.781%.
Next, `O=C(C1CCCO1)N1CCCC2(CCN(c3cccnc3)CC2)C1.O=C(O)C(F)(F)F` (configuration not stated): 111.1%; `Cc1cc(CNC(=O)COc2ccccc2F)c(C)o1`: 7.15%.
Turning to `O=C(c1ccon1)N1CCc2ncnc(NCc3cccnc3)c2CC1`, the “Percent Effect” value was -8.818%.
Next, `CNC(=O)NC(=O)CSC(C)c1ccccc1F` (configuration not stated): -20.44%; `CC(C)c1ccc(OCCNC(=O)c2ccoc2)cc1`: 6.267%.
Under `COCCN(C)C(=O)Nc1ccc2c(ccn2CC(=O)N(C)C)c1` stands 5.654%; under `Cc1noc([C@@]23CCO[C@@H]2CCN(C(=O)c2ccsc2)C3)n1`, 10.18%.
As for `Cc1nc(N(C)C)nc(N2CCC3(CC2)CNC(=O)O3)c1C`, the “Percent Effect” value is 97.26%.
In the case of `CN(Cc1ccc(F)cc1)CC1(O)CCN(C(=O)c2cccs2)C1` (configuration not stated), the “Percent Effect” value is given as 131.3%.

These data come from ChEMBL document CHEMBL3988442, “University of Dundee, Small-Polar-MMV Screening Library” (2021).
